From PubChem BioAssay (EPA / NIEHS)
Activity calls are given as the source filed them. The calls were made as follows: active = hit-call score of the fitted dose curve at least 0.9, where 1 is the maximum; inactive = score below 0.9.

Tests used:
Settings in all cases: mRNA level, 48 h; actives raise or lower the signal
[1] = read-out: DNA damage-inducible transcript 3 (DDIT3), DDIT3 (gene 1649); assay: LTEA_HepaRG_DDIT3: Life Technologies and Expression Analysis (LTEA) Assay for DNA damage-inducible transcript 3 (DDIT3) using HepaRG (AID 2283488)
Method in brief: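 HepaRG plated 48 h, switched to serum-free induction medium, dosed 48 h (100 uM top, half-log, 8 pts, 0.5% DMSO, n=2); RNA isolated; DDIT3 by qRT-PCR; bidirectional curve fit vs DMSO.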

[2] = read-out: Pro-epidermal growth factor (Homo sapiens) (UniProt P01133); assay: LTEA_HepaRG_EGF: Life Technologies and Expression Analysis (LTEA) Assay for Epidermal growth factor (EGF) using HepaRG (AID 2283489)
Method in brief: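 qRT-PCR readout of EGF transcript after 48 h chemical exposure of HepaRG cells; eight concentrations from 100 uM down in half-log steps, duplicate wells, 0.5% DMSO vehicle. Bidirectional curve fitting against DMSO baseline.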

[3] = read-out: Early growth response protein 1 (EGR1) transcription factor, EGR1 (gene 1958); assay: LTEA_HepaRG_EGR1: Life Technologies and Expression Analysis (LTEA) Assay for Early growth response protein 1 (EGR1) transcription factor using HepaRG (AID 2283490)
Method in brief: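 Read-out is EGR1 mRNA level by qRT-PCR, normalized to three housekeeping genes and analysed for gain or loss of signal against 0.5% DMSO. Source cells: human HepaRG, treated 48 h at up to 100 uM in half-log dilutions.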

[4] = read-out: Ezrin (EZR), EZR (gene 7430); assay: LTEA_HepaRG_EZR: Life Technologies and Expression Analysis (LTEA) Assay for Ezrin (EZR) using HepaRG (AID 2283491)
Method in brief: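 Differentiated human HepaRG cells, 48 h after plating, were exposed in serum-free induction medium for 48 hours to eight half-log concentrations up to 100 uM in 0.5% DMSO. EZR mRNA was measured by TaqMan qRT-PCR, normalized to ACTB, GAPDH and POLR2A, and fitted bidirectionally against DMSO.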

[5] = read-out: Cytochrome P450 3A7 (Homo sapiens) (UniProt P24462); assay: LTEA_HepaRG_CYP3A7: Life Technologies and Expression Analysis (LTEA) Assay for CYP3A7 using HepaRG (AID 2283492)
Method in brief: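 CYP3A7 transcript levels were read by TaqMan qRT-PCR on Fluidigm arrays after 48 h chemical exposure of human HepaRG cells, with housekeeping-gene normalisation. Eight half-log concentrations up to 100 uM in 0.5% DMSO were tested in duplicate.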

CYP3A5 (gene 1577) = assay: LTEA_HepaRG_CYP3A5: Life Technologies and Expression Analysis (LTEA) Assay for CYP3A5 using HepaRG (AID 2283493)
Method in brief: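 HepaRG plated 48 h, switched to serum-free induction medium, chemicals added 48 h (max 100 uM, half-log, 0.5% DMSO). RNA isolated; CYP3A5 by TaqMan qRT-PCR. Gain/loss vs DMSO.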

[6] = read-out: Fatty Acid-Binding Protein 1 (FABP1), FABP1 (gene 2168); assay: LTEA_HepaRG_FABP1: Life Technologies and Expression Analysis (LTEA) Assay for Fatty Acid-Binding Protein 1 (FABP1) using HepaRG (AID 2283494)
Method in brief: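 HepaRG, 48 h post-plating switched to serum-free induction medium, then dosed 48 h (duplicate, 8 pts, ≤100 uM, 0.5% DMSO). RNA → Fluidigm TaqMan qRT-PCR, FABP1 normed to ACTB/GAPDH/POLR2A. Bidirectional curve fit vs DMSO.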

[7] = read-out: Cytochrome P450 4A22 (Homo sapiens) (UniProt Q5TCH4); assay: LTEA_HepaRG_CYP4A22: Life Technologies and Expression Analysis (LTEA) Assay for Cytochrome P450 4A22 (CYP4A22) using HepaRG (AID 2283495)
Method in brief: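 HepaRG, 48 h post-plating -> serum-free induction medium; dosed 48 h, duplicate, 8 conc. (100 uM top, half-log), 0.5% DMSO. Readout: CYP4A22 mRNA by qRT-PCR, ACTB/GAPDH/POLR2A normalization; gain/loss fit relative to DMSO.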

[8] = read-out: Cytochrome P450 7A1 (Homo sapiens) (UniProt P22680); assay: LTEA_HepaRG_CYP7A1: Life Technologies and Expression Analysis (LTEA) Assay for Cytochrome P450 7A1 (CYP7A1) using HepaRG (AID 2283496)
Method in brief: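 HepaRG cells plated 48 h, then switched to serum-free induction medium and exposed in duplicate for 48 h to 8-point half-log series from 100 uM in 0.5% DMSO. CYP7A1 mRNA by qRT-PCR (TaqMan), normalized to ACTB/GAPDH/POLR2A; bidirectional fit versus DMSO.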

[9] = read-out: Glutathione S-Transferase (GSTA2), GSTA2 (gene 2939); assay: LTEA_HepaRG_GSTA2: Life Technologies and Expression Analysis (LTEA) Assay for Glutathione S-Transferase (GSTA2) using HepaRG (AID 2283497)
Method in brief: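 HepaRG, 48 h dosing, 8-pt half-log CRC from 100 uM, 0.5% DMSO vehicle, n=2; RNA → Fluidigm TaqMan qRT-PCR; GSTA2 vs ACTB/GAPDH/POLR2A; gain/loss fit vs DMSO.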

[10] = read-out: Glutamate-cysteine ligase catalytic (GCLC), GCLC (gene 2729); assay: LTEA_HepaRG_GCLC: Life Technologies and Expression Analysis (LTEA) Assay for Glutamate-cysteine ligase catalytic (GCLC) using HepaRG (AID 2283498)
Method in brief: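 Read-out is GCLC transcript level by Fluidigm-based TaqMan qRT-PCR, normalized to three housekeeping genes and fitted in both directions relative to 0.5% DMSO. Human HepaRG cells received chemicals for 48 h, up to 100 uM.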

[11] = read-out: growth arrest and DNA damage 45 (GADD45G), GADD45G (gene 10912); assay: LTEA_HepaRG_GADD45G: Life Technologies and Expression Analysis (LTEA) Assay for growth arrest and DNA damage 45 (GADD45G) using HepaRG (AID 2283499)
Method in brief: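 HepaRG, 48 h exposure, top 100 uM, half-log 8-point series, 0.5% DMSO vehicle, duplicates. Readout: GADD45G transcript by qRT-PCR (Fluidigm array), housekeeping-normalised (ACTB/GAPDH/POLR2A). Bidirectional curve fit vs DMSO baseline.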

[12] = read-out: Glutamate-cysteine ligase regulatory (GCLM), GCLM (gene 2730); assay: LTEA_HepaRG_GCLM: Life Technologies and Expression Analysis (LTEA) Assay for Glutamate-cysteine ligase regulatory (GCLM) using HepaRG (AID 2283500)
Method in brief: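 Cells were plated, cultured 48 h, switched to serum-free induction medium, then dosed in duplicate for 48 h at eight half-log concentrations up to 100 uM. RNA was then profiled by qRT-PCR; gain or loss versus DMSO was fitted.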

[13] = read-out: Glutathione S-transferase M3 (GSTM3), GSTM3 (gene 2947); assay: LTEA_HepaRG_GSTM3: Life Technologies and Expression Analysis (LTEA) Assay for Glutathione S-transferase M3 (GSTM3) using HepaRG (AID 2283501)
Method in brief: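 qRT-PCR read-out of GSTM3 transcript, normalized to three housekeeping genes, from human HepaRG cells after 48 h chemical exposure. Eight-point half-log series, top 100 uM, 0.5% DMSO vehicle; gain or loss fitted relative to DMSO baseline.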

[14] = read-out: Heat shock 70 kDa protein 1 (HSPA1A), gene 3303; assay: LTEA_HepaRG_HSPA1A: Life Technologies and Expression Analysis (LTEA) Assay for Heat shock 70 kDa protein 1 (HSPA1A) using HepaRG (AID 2283502)
Method in brief: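 Readout is HSPA1A transcript level by microfluidic qRT-PCR, normalized to three housekeeping genes and analysed for gain or loss of signal relative to 0.5% DMSO. Human HepaRG cultures received test chemicals for 48 h at up to 100 uM.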

[15] = read-out: Hypoxia-inducible factor 1-alpha (Homo sapiens) (UniProt Q16665); assay: LTEA_HepaRG_HIF1A: Life Technologies and Expression Analysis (LTEA) Assay for Hypoxia-inducible factor 1 (HIF1A) Trancription factor using HepaRG (AID 2283503)
Method in brief: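 Differentiated HepaRG cells in serum-free induction medium exposed 48 h, in duplicate, to 8-point half-log series from 100 uM in 0.5% DMSO. HIF1A mRNA measured by TaqMan qRT-PCR, normalized to ACTB/GAPDH/POLR2A, fitted bidirectionally versus DMSO.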

[16] = read-out: 3-Hydroxy-3-Methylglutaryl-CoA Synthase 2 (HMGCS2), HMGCS2 (gene 3158); assay: LTEA_HepaRG_HMGCS2: Life Technologies and Expression Analysis (LTEA) Assay for 3-Hydroxy-3-Methylglutaryl-CoA Synthase 2 (HMGCS2) using HepaRG (AID 2283504)
Method in brief: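 qRT-PCR read-out of HMGCS2 transcript, normalised to three housekeeping genes, in HepaRG cells after 48 h chemical exposure. Eight-point curves from 100 uM, half-log dilutions, 0.5% DMSO vehicle; gain or loss fitted relative to DMSO baseline.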

HGF (gene 3082) = assay: LTEA_HepaRG_HGF: Life Technologies and Expression Analysis (LTEA) Assay for Hepatocyte Growth Facto (HGF) using HepaRG (AID 2283505)
Method in brief: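 HepaRG, 48 h dosing, 8-pt half-log series from 100 uM in 0.5% DMSO, duplicates. Readout: TaqMan qRT-PCR of HGF mRNA, housekeeping-normalized; bidirectional curve fit vs DMSO baseline.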

[17] = read-out: Insulin Like Growth Factor 1 (IGF1), IGF1 (gene 3479); assay: LTEA_HepaRG_IGF1: Life Technologies and Expression Analysis (LTEA) Assay for Insulin Like Growth Factor 1 (IGF1) using HepaRG (AID 2283506)
Method in brief: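 HepaRG, plated 48 h, then switched to serum-free induction media; test chemical 8-pt half-log from 100 uM (0.5% DMSO), duplicate, 48 h. Lysis in RLT, TaqMan qRT-PCR, norm. ACTB/GAPDH/POLR2A. Bidirectional fit vs DMSO.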

[18] = read-out: Intercellular Adhesion Molecule 1 (ICAM1), ICAM1 (gene 3383); assay: LTEA_HepaRG_ICAM1: Life Technologies and Expression Analysis (LTEA) Assay for Intercellular Adhesion Molecule 1 (ICAM1) using HepaRG (AID 2283507)
Method in brief: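 HepaRG, 48 h exposure, 8-pt half-log series from 100 uM, 0.5% DMSO vehicle, duplicates. Readout: TaqMan qRT-PCR mRNA, housekeeping-normalized (ACTB/GAPDH/POLR2A). Bidirectional curve fit vs DMSO baseline.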

Measured: AC50

Sequence of Cytochrome P450 3A7 (Homo sapiens) (P24462 whole entry, looked up): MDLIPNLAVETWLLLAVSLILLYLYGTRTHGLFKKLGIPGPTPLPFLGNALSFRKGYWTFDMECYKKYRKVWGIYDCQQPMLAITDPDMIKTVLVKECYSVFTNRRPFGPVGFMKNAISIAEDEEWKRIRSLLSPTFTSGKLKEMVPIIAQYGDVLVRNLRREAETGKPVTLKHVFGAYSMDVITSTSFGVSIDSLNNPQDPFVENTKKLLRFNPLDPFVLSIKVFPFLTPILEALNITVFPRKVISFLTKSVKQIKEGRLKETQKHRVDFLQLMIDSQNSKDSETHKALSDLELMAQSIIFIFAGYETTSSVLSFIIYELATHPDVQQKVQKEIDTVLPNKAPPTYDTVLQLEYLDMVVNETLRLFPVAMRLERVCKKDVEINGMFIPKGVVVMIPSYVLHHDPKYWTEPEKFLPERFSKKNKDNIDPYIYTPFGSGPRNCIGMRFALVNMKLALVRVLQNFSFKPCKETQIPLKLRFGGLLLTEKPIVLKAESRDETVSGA
Sequence of Hypoxia-inducible factor 1-alpha (Homo sapiens) (Q16665 whole entry, looked up): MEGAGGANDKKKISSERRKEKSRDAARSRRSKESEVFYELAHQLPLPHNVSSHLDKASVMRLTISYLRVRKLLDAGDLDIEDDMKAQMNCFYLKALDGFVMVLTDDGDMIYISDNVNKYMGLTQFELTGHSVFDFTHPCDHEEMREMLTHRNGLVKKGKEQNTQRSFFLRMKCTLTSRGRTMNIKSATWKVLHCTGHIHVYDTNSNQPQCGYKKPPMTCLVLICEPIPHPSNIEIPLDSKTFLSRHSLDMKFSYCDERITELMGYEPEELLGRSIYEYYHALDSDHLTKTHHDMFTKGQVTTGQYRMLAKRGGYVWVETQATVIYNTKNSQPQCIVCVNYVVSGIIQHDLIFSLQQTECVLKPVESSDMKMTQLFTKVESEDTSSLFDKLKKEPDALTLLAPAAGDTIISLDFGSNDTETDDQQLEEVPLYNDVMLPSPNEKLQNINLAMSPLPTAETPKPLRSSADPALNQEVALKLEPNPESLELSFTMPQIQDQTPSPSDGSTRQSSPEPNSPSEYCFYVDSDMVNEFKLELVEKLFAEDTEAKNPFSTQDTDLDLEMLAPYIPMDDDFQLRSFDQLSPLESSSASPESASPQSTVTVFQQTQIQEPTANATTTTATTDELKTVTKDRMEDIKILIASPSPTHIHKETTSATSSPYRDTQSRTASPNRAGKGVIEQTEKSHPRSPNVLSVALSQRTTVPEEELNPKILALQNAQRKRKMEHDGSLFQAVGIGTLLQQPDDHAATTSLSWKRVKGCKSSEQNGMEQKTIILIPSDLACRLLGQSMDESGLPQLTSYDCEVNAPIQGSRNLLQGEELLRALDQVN

O=C(O)c1ccccc1C(c1ccc(O)cc1)c1ccc(O)cc1
inactive: all assays above

CCc1nn(C2CCCCC2)c2cc(C3(C#N)CCC(C(=O)O)CC3)ccc12 (stereo not given)
inactive: CYP3A5 (gene 1577) | [13] | [15] | HGF (gene 3082)
active: [1] 77.5 µM | [2] 50 µM | [3] 12.1 µM | [4] 0.313 µM | [5] 87.8 µM | [6] 88.2 µM | [7] 56.7 µM | [8] 63.3 µM | [9] 77.1 µM | [10] 83.6 µM | [11] 85.5 µM | [12] 50 µM | [14] 12.2 µM | [16] 81.8 µM | [17] 57.3 µM | [18] 28.7 µM

N#C[C@@H]1CC(F)(F)CN1C(=O)CNC1CC2CCC(C1)N2c1ncccn1 (stereo not given in full)
inactive: all assays above

CCCCCCCCC(=O)O
inactive: all assays above

C[C@@H]1C[C@H]2[C@@H]3CCC4=CC(=O)C=C[C@]4(C)[C@@]3(F)[C@@H](O)C[C@]2(C)[C@@]1(O)C(=O)COP(=O)(O)O
inactive: all assays above

CC(=O)CC(C)(C)O
inactive: all assays above

O=C(OCCOCCOC(=O)c1ccccc1)c1ccccc1
inactive: all assays above

O=C(O)Cc1cc(I)c(Oc2cc(I)c(O)c(I)c2)c(I)c1
inactive: [4] | [12] | [17]
active: [1] 51.9 µM | [2] 57.3 µM | [3] 51.6 µM | [5] 45.4 µM | CYP3A5 (gene 1577) 26.7 µM | [6] 62 µM | [7] 54.5 µM | [8] 48.2 µM | [9] 56.7 µM | [10] 57.9 µM | [11] 7.52 µM | [13] 33.5 µM | [14] 54 µM | [15] 21.5 µM | [16] 49.5 µM | HGF (gene 3082) 52.7 µM | [18] 54.8 µM

CCOC(=O)CC(O)(CC(=O)OCC)C(=O)OCC
inactive: all assays above

CC(C)(C)c1cc(C(C)(C)C)c(O)c(C(C)(C)C)c1
active: [5] 10.9 µM | [6] 14.1 µM | [8] 16.6 µM | [16] 21 µM
inactive: all other assays above

Cc1cc(C)c(O)c(C)c1
active: [5] 7.49 µM
inactive: all other assays above

CCCCC(CC)COC(=O)CCCCC(=O)OCc1ccccc1 (stereo not given)
inactive: all assays above
